Our source for the outcome values is PubChem BioAssay (NCATS).

Inconclusive results are not listed. Calls of active or inactive are those of the source. The call rests on the fitted dose curve; in most records, active means well fitted inhibition curve with a large enough effect; inconclusive means small, poorly fitted or top-dose-only effect; inactive means flat fitted curve, though single readings scatter.

In this assay the test system is CRL-7250. Put plainly: qHTS assay to identify novel small-molecules to repurpose for Merkel cell carcinoma treatment (AID 1296009). Further: nearly all actives have a fitted effect of over 60% in size. Conditions: MCC and control cell lines, CellTiter-Glo viability, 72 h; at 44.8 µM (top of the series) unless noted. Put shortly: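 Cells exposed to NPC (8-point) and MIPE (11-point) compound dilutions for 72 hr at 37 degree celsius; viability read by CellTiter-Glo luminescence, normalized to no-cell and DMSO in-plate controls.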
A general note: qHTS replaces the single test concentration by a dilution series.
For the compound `CCCOC(=O)c1ccc(N)cc1`, the compound was called inactive. To `CCOC(=O)C1=C[C@]2(CC)CCCN3CCc4c(n1c1ccccc41)[C@@H]32` belongs “inactive”; to `O=c1[nH]c(=O)c2ccccc2o1`, “inactive”.

Take `OC(C#CCN1CCCC1)(c1ccccc1)c1ccccc1`: the compound was called inactive. To `O=C(O)Cn1c(C(=O)Nc2nc(-c3ccccc3Cl)cs2)cc2ccccc21` belongs “inactive”. To `C[C@H](O)C(=O)Nc1c(I)c(C(=O)NC(CO)CO)c(I)c(C(=O)NC(CO)CO)c1I` belongs “inactive”; to `O[C@@H](COc1cccc2ncccc12)CN1CCN(C2c3ccccc3[C@@H]3[C@H](c4ccccc42)C3(F)F)CC1` (stereo partly drawn), “inactive”; to `O=C(O)c1cccc(-c2noc(-c3ccccc3F)n2)c1`, “inactive”. To `C[C@]12CCC(=O)C=C1[C@@H]1C[C@@H]1[C@H]1[C@@H]3[C@@H]4C[C@@H]4[C@@]4(CCC(=O)O4)[C@@]3(C)CC[C@@H]12` belongs “inactive”; to `CC(=O)OCC(=O)[C@@]1(O)CCC2C3CCC4=CC(=O)CC[C@]4(C)C3[C@@H](O)C[C@@]21C` (stereo partly drawn), “inactive”; to `CC(C)Cn1cnc2c1c(=O)n(C)c(=O)n2C`, “inactive”. `COc1cc(NS(=O)(=O)c2ccc(N)cc2)ncn1`: the outcome was inactive.

Regarding `CC(C)(C)c1ccc(C(O)CCCN2CCC(C(O)(c3ccccc3)c3ccccc3)CC2)cc1` (stereo not drawn), the call was inactive. In the case of `CCCCCCCCCCCCCCCCCCOCC(O)CO` (stereo not drawn), the compound was classed as inactive.

Take `NC(CSCC(=O)O)C(=O)O` (stereo not drawn): the compound was classed as inactive.

Turning to `CN1CCOC(c2ccccc2)c2ccccc2C1` (stereo not drawn), the compound was called inactive. To `COc1ccc(CN2CCN(C(c3ccc(F)cc3)c3ccc(F)cc3)CC2)c(OC)c1OC` belongs “inactive”. To `CCCCC(=O)O[C@]1(C(=O)CO)[C@@H](C)C[C@H]2[C@@H]3CCC4=CC(=O)C=C[C@]4(C)[C@@]3(F)[C@@H](O)C[C@@]21C` belongs “inactive”.
